Test in all cases: NCI-60 one-dose screen, 48 h (100 = growth as untreated, 0 = no growth, -100 = all killed)
What all share (conditions): 10 µM

The subject of assay [1] is K-562 leukemia.
Assay [2] relates to MDA-MB-231 breast.
Assay [3] deals with RXF 393 renal.
Assay [4] deals with SF-268 CNS.
Assay [5] has as its system SF-295 CNS.
Assay [6] relates to SF-539 CNS.
For assay [7], the system named is UACC-257 melanoma.
For assay [8], the system named is M14 melanoma.
Assay [9] deals with HCT-15 colon.
For assay [10], the system named is HT29 colon.
In assay [11] the test system is SNB-75 CNS.
Assay [12] concerns U251 CNS.
For assay [13], the system named is PC-3 prostate.
Assay [14] concerns SK-MEL-5 melanoma.
The subject of assay [15] is UACC-62 melanoma.
The subject of assay [16] is LOX IMVI melanoma.
In assay [17] the test system is SK-MEL-28 melanoma.
Assay [18] concerns SNB-19 CNS.
Assay [19] relates to SK-MEL-2 melanoma.
Assay [20] concerns MALME-3M melanoma.

About 83,000 compounds went through this panel and 20% of them were active in at least one assay; those are over-represented in the sample as a whole.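 Each cell line was grown in a 96-well plate and treated with one concentration of compound for 48 hours. Values below 10 were considered active.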 Values without a mark were called inactive. Calls of active or inactive are those of the source.

In the case of `COc1ccc2c(c1)N(CCO)C1=C(C(=O)OC1)C2c1ccc(OC)c(OC)c1` (stereo not given), the growth was 19.8% in assay [1]; 68% in assay [2]; 28.2% in [3]; 54.3% in [4]; 7.46% (active) in [5]; 13% in assay [6]. The growth in assay [7] was 53.7%; in assay [8], 36.1%; in assay [9] it was 39.6%; in assay [10], 9.84% (active); in [11], 16.2%; in assay [12], 34.5%. In addition, the growth in [13] was 38%; in [14] it was 16.9%; in assay [15] it was 27.3%; in [16], 38.2%; in assay [17], 61.6%.
For `Cc1cc(C)c2c(n1)sc1c(Nc3ccc(Cl)cc3)ncnc12`, the growth was 46.2% in [1]; 32.1% in [2]; 1.12% (active) in assay [3]; 0.138% (active) in assay [4]; 10.6% in assay [5]; -49.5% (active) in assay [6]. Further, the growth in assay [7] was 20.3%; in assay [8] it was -48.3% (active); in [10] it was 27.5%; in [11] it was 32.7%; in assay [18] it was 10.4%; in assay [12], 22.5%. The growth in [13] was 49.2%; in assay [14], 32.7%; in assay [15] it was -11% (active); in assay [16] it was -16.9% (active); in assay [17], 55.3%; in assay [19] it was 82.8%.
Take `COc1cc([C@@H]2c3cc4c(cc3C(Br)[C@H]3COC(=O)[C@H]23)OCO4)cc(OC)c1OC` (stereo not given in full): the growth in assay [20] was 31.5%; in [2] it was -5.49% (active); in assay [4], -29.9% (active); in [5], -15.4% (active); in assay [6], -44.5% (active); in assay [7] it was 16.2%. The growth is -8.65% (active) in assay [8]; -10.4% (active) in [10]; 9.76% (active) in [11]; -32.3% (active) in assay [18]; 1.29% (active) in assay [12]; 0.631% (active) in [13]. Also, the growth was -64.9% (active) in assay [14], 23.8% in assay [16] and 7.95% (active) in assay [19].
As to `Oc1[nH]c2ccc(Cl)cc2c1/C=c1/ccc2c(c1)N=C(c1cc(F)cc(F)c1)N=2`, the growth in assay [1] is 14.8%; in [2], 79.3%; in [3], 61.6%; in assay [5], 46.7%; in assay [6], 83.3%; in assay [7] it was 70.5%. Moreover, the growth in assay [8] was 68.5%; in [9] it was 46.1%; in assay [10], 22.7%; in assay [11], 11%; in [18], 77%; in assay [12], 73.9%. The growth in [13] was 62.6%; in assay [14], 35.5%; in assay [15], 44.8%; in assay [16] it was 47.2%; in assay [17], 65.4%; in assay [19] it was 54.8%.
As to `COc1ccc(C2CC(c3ccc(N(C)C)cc3)=NN2c2ccc(S(N)(=O)=O)cc2)cc1` (stereo not given), the growth was 83% in assay [20]; 67.7% in assay [2]; 63.2% in assay [3]; 59.6% in [4]; 35.2% in assay [5]; 114% in [6]. Moreover, the growth was 73.7% in assay [7]; 69.2% in assay [8]; 43% in [9]; 29.6% in assay [10]; 69.6% in [11]; 66.6% in [18]. Further, the growth in assay [12] was 26.6%; in assay [13] it was 18.9%; in assay [14], 69.4%; in assay [15], 62.3%; in [16], 54.9%; in assay [17] it was 86.3%. The growth in assay [19] was 79.7%.
In the case of `CN1CCCNc2c(c(=O)c2=O)NCCCN(C)CCCNc2c(c(=O)c2=O)NCCCN(C)CCCNc2c(c(=O)c2=O)NCCCN(C)CCCNc2c(c(=O)c2=O)NCCCN(C)CCCNc2c(c(=O)c2=O)NCCCN(C)CCCNc2c(c(=O)c2=O)NCCCN(C)CCCNc2c(c(=O)c2=O)NCCC1`, the growth in [2] is 46.5%; in assay [4], -16.5% (active); in assay [5], 65.9%; in [6], 6.63% (active); in [7] it was 21.2%; in [8] it was 61.1%. The growth in assay [9] is 62.4%; in assay [10], 59.3%; in [11] it was 84.3%; in [18] it was 40.5%; in [12], 15.2%; in assay [13] it was 77.5%. In addition, the growth in assay [14] is 39.6%; in [15] it was 43.7%; in [16], 58.1%; in assay [17], 22.6%; in assay [19], 76.6%.
For `Nc1ncn([C@@H]2O[C@H](CO)[C@@H](O)[C@H]2O)c(=O)n1`, the growth in [2] is -3.92% (active); in [4] it was 33.8%; in assay [5] it was 28.4%; in assay [6], 3.27% (active); in assay [7], 48%; in assay [8], 19.7%. Also, the growth in [9] was 22.9%; in assay [10], 19.9%; in [11], 20.3%; in assay [18] it was 46.6%; in [12] it was 19.6%; in assay [13], 31%. In addition, the growth in assay [14] was 48.3%; in [16] it was -9.93% (active); in assay [17], 34.8%; in [19] it was -21.5% (active).
In the case of `Nc1ccn(C2CC(O)C(CO)O2)c(=O)n1` (stereo not given), the growth is 99.5% in assay [1]; 115% in [2]; 110% in assay [4]; 116% in assay [5]; 98.3% in assay [6]; 113% in assay [7]. Moreover, the growth is 106% in assay [8]; 102% in assay [9]; 110% in assay [10]; 97.5% in assay [11]; 99.7% in assay [18]; 105% in [12]. Moreover, the growth is 99.4% in assay [13]; 105% in assay [14]; 104% in assay [16]; 120% in assay [17]; 87.8% in assay [19].
`COc1cc(-c2cc(/C=C3\C(=O)Nc4ccc(Cl)cc43)[nH]n2)cc(OC)c1OC`: the growth in [1] was 8.43% (active); in assay [2] it was 52.4%; in assay [3], 69.2%; in [4], 38.2%; in assay [5] it was 46.9%; in [6], 45.1%. The growth is 18.7% in assay [7]; 5.02% (active) in [8]; 7.21% (active) in assay [9]; 24.2% in assay [10]; -5.13% (active) in assay [11]; 32.1% in assay [12]. Also, the growth was -13.2% (active) in assay [13]; -68.8% (active) in assay [14]; -59.6% (active) in assay [15]; 5.85% (active) in assay [16]; -1.56% (active) in assay [17]; -19.1% (active) in assay [19].

Source of the values: PubChem BioAssay (NCI).
